# Measured values: PubChem BioAssay (Tox21)
# Where “and” joins values, the source holds several entries; their conditions need not be identical. Identical values can stand only once. Results filed as inconclusive are left out. Entries that show only a call come without a potency. Calls of active or inactive are those of the source. Calls follow the shape of the full dose curve.
# Experiment: Nuclear factor erythroid 2-related factor 2/antioxidant responsive element (Nrf2/ARE) small molecule agonists: luciferase reporter gene qHTS assay in human keratinocytes (AID 1919969); also: nearly all actives have a fitted effect of over 35% in size
# Conditions: KeratinoSens HaCaT ARE-luciferase, luminescence, 24 h; series mostly up to 92.4 µM
# Source text: National Center for Advancing Translational Sciences [NCATS]
# Division of Preclinical Innovation [DPI]
# U.S. Environmental Protection Agency [EPA]
# National Institutes of Environmental Health Sciences [NIEHS]
# National Toxicology Program [NTP]
# U.S. Food and Drug Administration [FDA]
# Oxidative stress has been implicated in the pathogenesis of a variety of diseases ranging from cancer to neurodegeneration. The antioxidant response element (ARE) signaling pathway plays an important role in the amelioration of oxidative stress. The KeratinoSens (Givaudan, Switzerland) is an in vitro test method which quantifies luciferase induction as a measure of activation of Keap1-Nrf2-antioxidationt/electrophile response element (ARE) dependant pathway in HaCaT human keratinocytes stably transfected with a selectable plasmid. The KeratinoSens assay is a cell-based assay with a reporter cell line to detect potential skin sensitizers by their ability to induce the Nrf2/ARE-response. The activation of the report gene under culture conditions can be detected by ONE-Glo Luciferase Assay System (Promega, Madison, WI). This cell line has been used to screen the Tox21 10K compound library to identify agonists that induce oxidative stress. The cytotoxicity of the Tox21 compound library against the KS-ARE cell line was tested in parallel by measuring the cell viability using CellTiter- Fluor assay system (Promega, Madison, WI) in the same wells.
# HaCaT derived cell line KeratinoSens were dispensed at 1,500 cells/5uL/well in 1536-well white wall/solid bottom plates using a Multidrop Combi (ThermoFisher Scientific, Waltham, MA) dispenser. After the assay plates were incubated at 37 C/5% CO2 for 5 h, 23 nL of compounds dissolved in DMSO, positive controls or DMSO only was transferred to the assay plate by a pintool workstation (Kalypsys, San Diego, CA). The plates were incubated at 37 C/5% CO2 for 23 h, followed by addition of 1uL/well of CellTiter-Fluor reagent into the assay plates using a Flying Reagent Dispenser (Aurora Discovery, San Diego, CA) for cell viability readout that measures cytotoxicity. After 1 h incubation at 37 C/5% CO2 the fluorescence intensity was measured using a ViewLux (PerkinElmer, Shelton, CT) plate reader. Then 4uL/well of One-Glo were added using a Flying Reagent Dispenser. After the plates were incubated at room temperature for 30 min, the luminescence intensity in the assay plates was measured using ViewLux plate reader.
# Potency is read from the fitted curve at half-maximal effect.
SMILES,Potency,"activity, positive = activation"
CCC(C)n1ncn(-c2ccc(N3CCN(c4ccc(OC[C@H]5CO[C@](Cn6cncn6)(c6ccc(Cl)cc6Cl)O5)cc4)CC3)cc2)c1=O (stereo not given in full),inactive,–
CC(C)=CCC[C@](C)(O)[C@@H]1CC=C(C)CC1,54.5 µM (active),–
CC(C)(C)C(=O)CCc1ccc(Cl)cc1,inactive,–
CC(=O)O[C@@]12CO[C@@H]1C[C@H](O)[C@@]1(C)C(=O)[C@H](O)C3=C(C)[C@@H](OC(=O)[C@H](O)[C@@H](NC(=O)OC(C)(C)C)c4ccccc4)C[C@@](O)([C@@H](OC(=O)c4ccccc4)[C@H]21)C3(C)C,inactive,–
CSc1ccc(Oc2ccc(S(N)(=O)=O)cc2CN(C)C)cc1C,inactive,–
CN(Cc1ccc(C(C)(C)C)cc1)Cc1cccc2ccccc12,inactive,–
Cc1ccc(C(C)C)cc2c(C)ccc1-2,inactive,–
CC(COc1ccc(C(C)(C)C)cc1)OS(=O)OCCCl (stereo not given),inactive,–
CCCCN(CCC(=O)OCC)C(C)=O,inactive,–
Clc1ccc2nsnc2c1NC1=NCCN1,inactive,–
Oc1ccc2c(c1)Cc1ccccc1-2,inactive,–
CC(=O)c1ccc2c(c1)N(CCCN(C)C)c1ccccc1S2,inactive,–
CN(C)CCCN(C)C,–,-12.5% [at 8.39 µM] (inactive)
CC(=O)OC1C2(C)CCC(C2)C1(C)C (stereo not given),inactive,–
CCCCC[Si](OCC)(OCC)OCC,inactive,–
CCCCCCCCCCCCCCCCCCCl,–,-2.4% [at 8.39 µM] (inactive)
Nc1c[n+](N2CCOCC2)no1,inactive,–
O=S(=O)(O)c1cc(Cl)c(Cl)cc1Cl,inactive,–
Cc1cc(C)c(C)c(C)c1,inactive,–
O=C(/C=C/c1ccc([N+](=O)[O-])cc1)c1ccccc1,54.6 µM (active),–

SMILES,Potency,"activity, positive = activation"
CCN(Cc1cccc(S(=O)(=O)O)c1)c1ccc(C(=C2C=CC(=[N+](CC)Cc3cccc(S(=O)(=O)O)c3)C=C2)c2ccc(O)cc2S(=O)(=O)[O-])cc1,inactive,–
c1ccc2c(c1)-c1ccc3ccc4cccc5cc-2c1c3c45,13.3 µM (active),–
C=CC(=O)OCCCCCCOC(=O)C=C,27.6 µM (active) and 24.3 µM (active),–
CCCCC(CC)COC(=O)CCCCC(=O)OCc1ccccc1 (stereo not given),inactive,–
O[C@@H](c1cc(C(F)(F)F)nc2c(C(F)(F)F)cccc12)[C@H]1CCCCN1,inactive,–
C=CC(=O)NC(C)(C)C,inactive,–
Nc1ccc2ccccc2c1S(=O)(=O)O,44.1 µM (active),–
COc1ccccc1OCCNCC(O)COc1cccc2[nH]c3ccccc3c12 (stereo not given),inactive,–
CC(C)(C)CC(C)(C)c1ccccc1O,inactive,–
CN1CCN(CCC(=O)N2c3ccccc3Sc3ccc(C(F)(F)F)cc32)CC1,inactive,–
CCCCCCCOC(=O)CCC,inactive,–
C1C2OC2C2C1C1CC2C2OC12 (stereo not given),inactive,–
CC(=O)OCC(=O)[C@@]1(O)[C@H](OC(C)=O)C[C@H]2[C@@H]3CCC4=CC(=O)C=C[C@]4(C)[C@@]3(F)[C@@H](O)C[C@@]21C,inactive,–
CC(N)=O,inactive,–
Nc1nc(-c2ccccc2)cs1,inactive,–
Cc1ccc(Br)cc1,inactive,–
C1CCC2(CCCCO2)OC1,inactive,–
CC[N+](CC)(CC)CCOC(=O)C(C1CCCC1)C1CCCC1,inactive,–
C=C[Si](OC)(OC)OC,inactive,–
Cc1cc(C)c(N)cc1C,inactive,–
